The campaign covered roughly 290,000 compounds. About 27,000 (9.3%) were called active. The list comes from a sample in which actives are over-represented; it also holds similar structures and randomly drawn compounds. A number with no mark means an inactive call. Cut-off read from the data, not from the text of the source: active = inhibition mostly above about 28% (no sharp cut-off); inactive = mostly below about 43%.
Assay: A qHTS for Small Molecule Inhibitors of Shiga Toxin; note: 0% is about no effect
Settings: Vero cells, Shiga toxin protein synthesis inhibition reporter; at 38.7 µM, stronger effect = higher value

Structure (SMILES)	inhibition
Cc1ccc(CS(=O)(=O)CCC(=O)NCc2ccc(F)cc2)cc1	-8.45%
CCCn1nnnc1NCc1ccc(CC)cc1	-8.65%
CCN(C(=O)CSc1nnc(-c2ccncc2)o1)c1ccccc1	-4.1%
O=C(NC1CCCC1)C(c1ccco1)N(C(=O)c1csnn1)c1ccccc1 (centres undefined)	-6.47%
CN(Cc1c(F)cccc1Cl)S(=O)(=O)c1cccs1	20.7%
Cc1cc(C)c2nc(SCCC#N)nc(C)c2c1	27.9%
CC(=O)N(c1ccc2oc(=O)sc2c1)S(=O)(=O)c1ccc(C)cc1	-13.9%
CCCCSc1nc2ccccc2[nH]1	79.8% (active)
Cc1ccccc1CSc1nnc(-c2ccccc2)c(=O)[nH]1	-6.33%
COCc1cc(=O)oc2cc(NS(=O)(=O)c3ccc(C)cc3)ccc12	7.5%
O=C(NCC1CCCO1)/C(=C/c1ccc(Cl)cc1)NC(=O)c1ccccc1 (centres undefined)	-1.77%
C=CCn1c(=NC(=O)c2cccs2)sc2cc(NC(C)=O)ccc21	47.4% (active)
Fc1ccc(-c2csc(-c3ccc(C4SCCS4)cc3)n2)cc1F	-3.43%
O=C(Nc1nc(-c2ccc(-c3ccccc3)cc2)cs1)c1cnccn1	34.8% (active)
COc1ccccc1OCC(=O)OCn1c(SC)nnc(C)c1=O	5.34%
COc1ccc(OC)c(S(=O)(=O)N(C)CC(=O)N2CCN(c3ccccc3)CC2)c1	-6.69%
CCC(CC)c1nnc(NC(=O)C2CCN(C(=O)c3ccco3)CC2)s1	4.71%
O=c1[nH]c(CSc2ccccc2)nc2c1oc1ccccc12	12.7%
CCCCCn1c(=O)[nH]c2cc(C(=O)NCCCN3CCCCC3C)ccc2c1=O (centres undefined)	-23.9%
CCOC(=O)CSc1nnc(-c2ccncc2)o1	-2.72%
C[C@H](NC(=O)C1CCN(S(=O)(=O)c2ccccc2)CC1)C(=O)NCc1ccccc1	-3.31%
COc1cccc(CNS(=O)(=O)c2ccc3c(c2)N(C(C)=O)CCS3)c1	-13.7%
NC(=O)c1ccccc1N=Cc1ccc2ccccc2c1	69.3%
CCCC(C)NC(=O)C1CCN(C(=O)C2CC(=O)N(c3ccc(C)cc3)C2)CC1 (centres undefined)	9.21%
COc1ccc(NS(=O)(=O)c2cc(NC(=O)C3CCCCC3)ccc2N2CCOCC2)cc1	-4.94%
COc1c(Cl)cc(C(=O)Nc2ccc(Cl)cn2)cc1Cl	8.12%
O=C(C1CC(=O)N(c2ccc(F)cc2)C1)N1CCN(c2ccccc2)CC1 (centres undefined)	-5.65%
Cc1ccc(OCC(=O)NCCCNC(=O)c2ccco2)cc1C	-2.33%
COc1ccc(-n2ncc3c(N4CCCc5ccccc54)ncnc32)cc1	113% (active)

Source: PubChem BioAssay AID2315 (National Center for Advancing Translational Sciences (NCATS), 2010)
